Measured values taken from PubChem BioAssay (NCI).
Compounds without any hit were thinned out: in the full panel of roughly 79,000, 15% have a hit. The source made the active and inactive calls. No stated cut-off is given here; in the data, active means growth inhibition above about 70%; inactive means the rest.

Tests used:
[1] = NCI Yeast Anticancer Drug Screen. Data for the rad50 strain (AID 155);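 further: 0% = growth of vehicle-only cultures of the same strain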; settings: S. cerevisiae rad50 strain growth inhibition; at 50.0 µM; hits give high values
In short: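 Vehicle-treated cultures provide the reference for the growth inhibition reported for compound-exposed, repair-deficient yeast.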

[2] = NCI Yeast Anticancer Drug Screen. Data for the sgs1 mgt1 strain (AID 161);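 further: 0% = growth of cultures given vehicle only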; settings: S. cerevisiae sgs1 mgt1 strain, at 50.0 µM, hits give high values
In short: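 Yeast cells carrying a defined DNA-repair defect were exposed to test compounds. Growth inhibition was measured relative to vehicle-treated controls.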

[3] = NCI Yeast Anticancer Drug Screen. Data for the cln2 rad14 strain (AID 165);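 further: 0% = growth equal to vehicle treated cultures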; settings: S. cerevisiae cln2 rad14 strain, at 50.0 µM, hits give high values
In short: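 Growth inhibition, relative to vehicle-treated controls, is the read-out. The test organism is a yeast strain with defined genetic alterations, cln2 rad14.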

[4] = NCI Yeast Anticancer Drug Screen. Data for the bub3 strain (AID 167); settings: S. cerevisiae bub3 mutant strain, at 50.0 µM, hits give high values
In short: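 Mutant yeast screening strain plus compound; vehicle-treated cultures serve as the 0% inhibition reference.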

[5] = NCI Yeast Anticancer Drug Screen. Data for the mlh1 rad18 strain (AID 175); settings: S. cerevisiae mlh1 rad18 strain growth inhibition; at 50.0 µM; hits give high values
In short: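 Cells of a genetically altered yeast strain, deficient in DNA damage repair, were treated with compound. Their growth was then compared with that of vehicle-treated cultures to give inhibition.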

Measured: growth inhibition

CCc1cnccc1C
inactive: [1] 10.3% | [2] -19.1% | [3] 6.25% | [4] 6.45% | [5] -9.75%

CCOC(=O)c1cnc(=S)n(CCC(C)C)c1N
inactive: [1] -11.2% | [2] 12.7% | [3] -40.5% | [4] 2.9% | [5] 4.95%

CCCCC(CC)/C(C)=N/NC(N)=O (centres undefined)
inactive: [1] 4.7% | [2] -5.3% | [3] -9.1% | [4] -1.15% | [5] -11.5%

CC(=O)Nc1ccc(S(=O)(=O)NC2(C)C(=O)N(C)C(=O)N(C)C2=O)cc1
inactive: [1] 32.2% | [2] 14.2% | [3] 17.5% | [4] 3.15% | [5] 27.7%

Cc1c[nH]c2nc(C)n(-c3ccccc3F)c(=N)c12
inactive: [1] -8.5% | [2] -9.35% | [3] -8.7% | [4] -10.8% | [5] -0.95%

COC(=O)c1nc(N)nc(C(=O)OC)c1C(=O)c1c(C)[nH]c2ccccc12
inactive: [1] -9.85% | [2] -36.9% | [3] -30.1% | [4] -28.4% | [5] -25.6%

COc1cc([C@@H]2c3cc4c(cc3[C@@H](Nc3ccc(NC(=O)c5cc(NC(=O)c6cc([N+](=O)[O-])cn6C)cn5C)cc3)[C@H]3COC(=O)[C@H]23)OCO4)cc(OC)c1O
inactive: [1] 34% | [2] 34% | [3] 9.2% | [4] 16.4% | [5] 6.45%

N/C(=N\OC(=O)Nc1cccc(Cl)c1)C(Cl)(Cl)Cl
active: [1] 96.8% | [2] 99.5% | [3] 96.3% | [4] 99.2% | [5] 99%

CC(=O)O[C@H]1CC[C@@]2(C)C(=CC(=O)[C@H]3[C@@H]4CC[C@H]([C@H](C)CCCC(C)C)[C@@]4(C)CC[C@@H]32)C1
inactive: [1] 10.8% | [2] 39% | [3] 36% | [4] 5.9% | [5] 46%

Cc1ccc(S(=O)(=O)N(C)C(C(=O)O)c2ccccc2)cc1 (centres undefined)
inactive: [1] 22.4% | [2] 7.15% | [3] -20.6% | [4] -7.8% | [5] 3%

Nc1ncnc2c1ncn2-c1ccccc1Cl
inactive: [1] 4.6% | [2] -4.95% | [3] -1.4% | [4] 0.75% | [5] 3.1%

OCCNCc1cccc(-c2ccccc2)c1O
inactive: [1] 24.6% | [2] 15.9% | [3] -18.8% | [4] 8.2% | [5] 16.9%

O=S1(=O)C2C=CC1CCCC2
inactive: [1] 3.35% | [2] -6.9% | [3] -30.9% | [4] -11.6% | [5] 2.05%

CCOc1cn(C2OC(CO)C(O)C2O)c(=O)[nH]c1=O (centres undefined)
inactive: [1] -33.9% | [2] -16.2% | [3] 3.55% | [4] -25.2% | [5] 3.5%

COc1ccc2c(c1)c1ccc3c(c1n2C)C(=O)C=CC3=O
inactive: [1] 8.4% | [2] 43% | [3] 11% | [4] 4.8% | [5] 15.7%

Cc1nc(N)c(N2CCN(S(=O)(=O)N(Cc3ccccc3)Cc3ccccc3)CC2)c(=O)[nH]1
inactive: [1] -10.9% | [2] 2.95% | [3] -11.9% | [4] 14.9% | [5] 3.95%

ClCC[n+]1ccc2ccccc2c1
inactive: [1] 3.95% | [2] -13.4% | [3] -13.8% | [4] -9.05% | [5] -10.7%

COC(=O)C1C2CC3C(C2=O)C31 (centres undefined)
inactive: [1] 6.45% | [2] 4.45% | [3] 21.1% | [4] 20.4% | [5] 6.85%

CC(=O)C1CCC(CCCC(C)C)CC1 (centres undefined)
inactive: [1] 13.9% | [2] -2.75% | [3] -10.4% | [4] 2.4% | [5] 6.2%

CC(=O)NNC(=S)/N=C\c1c(O)c2ccccc2oc1=O
inactive: [1] -50.5% | [2] -34.2% | [3] -13.2% | [5] -37.9%

Cc1cc(=O)n2c(c1)[nH]c1ccccc12
inactive: [1] 3.25% | [2] -5.55% | [3] -0.95% | [4] 1.75% | [5] 1.65%

O=c1cc(Cl)ncn1C1OC(CO)C(O)C1O (centres undefined)
inactive: [1] -17% | [2] -27.6% | [3] -14.3% | [4] -27.6% | [5] -25.3%

C=CCC1(C(=O)NC)c2ccccc2-c2ccccc21
inactive: [1] -8.85% | [2] 1% | [3] -18.8% | [4] 43.1% | [5] -38.1%

C=C1C(=O)OC2C=C(C)CC3C=C(CCC=C(C)CCC12)C(=O)O3 (centres undefined)
inactive: [1] 0.5% | [2] -13.2% | [3] 4.9% | [4] -27.8% | [5] -17.7%

O=C(O)C1CC2C3CCC2C1C3=O (centres undefined)
inactive: [1] -8.8% | [2] 23.1% | [3] 4.4% | [4] -2.8% | [5] -34.7%

Nc1cccc(S(=O)(=O)Nc2ccccc2)c1
inactive: [1] 19.6% | [2] 1.55% | [3] -6.6% | [4] 0.65% | [5] 10%

CC(C)CCCC(C)C1CCC2C3CC=C4CCCCC4(C)C3CCC12C (centres undefined)
inactive: [1] -22.4% | [2] -3.85% | [3] -5.45% | [4] -5.05% | [5] -23.6%

O=C(Nc1cccc2ccccc12)OCCBr
inactive: [1] 6.85% | [2] 3.25% | [3] 7% | [4] -10.2% | [5] -7.4%

Cc1ccc2occ(-c3nnc(NC(=O)c4ccccc4)s3)c(=O)c2c1
inactive: [1] -36.2% | [2] -11.7% | [3] -26.6% | [4] -7.35% | [5] -23.2%

CC1(C)CC(=O)C2=C(C1)NC(SSC1=C(C#N)C(c3ccc(F)cc3)C3=C(CC(C)(C)CC3=O)N1)=C(C#N)C2c1ccc(F)cc1 (centres undefined)
inactive: [1] -22.4% | [2] -12.4% | [3] 55.5% | [4] -26.2% | [5] -25.8%

CNC(=S)SSSC(=S)NC
inactive: [1] 13.1% | [2] 1.8% | [3] 2.55% | [4] -10.3% | [5] 5.55%

C=C1C(=O)O[C@H]2[C@H]1CC(=O)/C(C)=C\CC[C@@]1(C)O[C@@H]21
inactive: [1] 29.2% | [2] 63.4% | [3] 35.5% | [4] 64.8% | [5] 43.1%

CC(C)[Si]1(C(C)C)N([Si](C)(C)F)[Si](C(C)C)(C(C)C)N1[Si](C)(C)F
inactive: [1] 7.7% | [2] -3.05% | [3] 21% | [4] -4.45% | [5] 26.2%

CC1(c2ccccc2)CCN(C2CC2)CO1 (centres undefined)
inactive: [1] 34.6% | [2] 51.6% | [3] 45.2% | [4] 48.5% | [5] -52%

O=C1C2C3CCC(O3)C2C(=O)N1c1ccccn1 (centres undefined)
inactive: [1] -26.3% | [2] -4.85% | [3] -25.1% | [4] 2.25% | [5] 0.2%

CC12NC(=O)NC1(C)NC(=O)N2 (centres undefined)
inactive: [1] -8.85% | [2] -35.9% | [3] -38.9% | [4] -29.6% | [5] 11.6%

COc1ccc(NS(=O)(=O)c2ccc(NCc3c4ccccc4nc4ccccc34)cc2)nn1
inactive: [1] -13.3% | [2] 17.2% | [3] 29.7% | [4] -0.45% | [5] 18.5%

NCCNC(=O)c1ccccc1
inactive: [1] -6.5% | [2] 0.75% | [3] 17.3% | [4] -7.95% | [5] 4.65%

CCCCCC/C=N/Nc1ccc([N+](=O)[O-])cc1[N+](=O)[O-]
inactive: [1] 1.65% | [2] -11.2% | [3] -48.2% | [4] -6.95% | [5] -4.9%

C1=CC2CCC1C1CSCC21 (centres undefined)
inactive: [1] -3.15% | [2] -8.95% | [3] -33.8% | [4] -3.45% | [5] -12.7%
